This note sets out measurements from PubChem BioAssay (NCATS).

The target in assay [1] is Transient receptor potential cation channel subfamily V member 1 (Homo sapiens) (UniProt Q8NER1). The experiment in a line: HTS Assay for Compounds that Act as Enhancers of the Vanilloid Receptor 1 (AID 488979). Further: 0% is about no effect. The method, boiled down:
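Calcium influx kinetics via Fluo-8 (480/520 nm) in TRPV1-expressing cells, 2000/well cultured overnight at 35.5C. Compound-alone read 3 min (agonist phase), followed by EC20 capsaicin challenge for 2 min (enhancer phase).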

Assay [2] concerns the target Thyrotropin receptor (Homo sapiens) (UniProt P16473). The experiment in a line: qHTS Assay for Antagonists of the Thyroid Stimulating Hormone Receptor (AID 488980). Further: series mostly up to about 58 µM; 0% is about no effect. A digest of the protocol: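 TSHR-HEK293 cells; 70 uM RO 20-1724 PDE inhibitor; compound + EC80 TSH (4 nM final); anti-cAMP cryptate antibody/cAMP-d2 in lysis buffer, 30 min RT; HTRF 665/620 nm read.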
For orientation: In qHTS, concentration-response curves come from the screen itself.

Assay [3] addresses D(1A) dopamine receptor (Homo sapiens) (UniProt P21728). The experiment in a line: HTS Assay for Allosteric Agonists of the Human D1 Dopamine Receptor: Primary Screen for Agonists (AID 488981). Further: 0% is about no effect. The method, boiled down:
(§1)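 Calcium flux in an inducible, force-coupled HEK293 Trex D1 line (overnight at 30 C): agonist mode is the 180 s kinetic read after compound; potentiator mode is the following 180 s read after dopamine at EC20.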

For assay [4] the target is unchanged. The assay is described as follows: HTS Assay for Allosteric Agonists of the Human D1 Dopamine Receptor: Primary Screen for Potentiators (AID 488982). Further: 0% is about no effect. A digest of the protocol:
as §1

Assay [5] shares this target. The experiment in a line: HTS Assay for Allosteric Agonists of the Human D1 Dopamine Receptor: Primary Screen for Antagonists (AID 488983).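 Further: calcium flux response to an EC80 dopamine challenge measured with no-wash dye; nearly all actives have a fitted effect of over 65% in size.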 Further: potency means the concentration at half of the fitted maximal effect. A digest of the protocol: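 Screening of inducible HEK293 T-REx D1 cells: compound first, EC80 dopamine 180 s later, each phase read kinetically for calcium over 180 s.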
Assay [6] can be described thus: Validation screen for small molecules that induce genotoxicity in human embryonic kidney (HEK293T) cells expressing luciferase-tagged ELG1 (AID 493106). Further: 0% is about no effect. The method, boiled down: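 Reporter-gene quantitative HTS in HEK293T cells carrying luciferase-tagged ELG1, whose level climbs under genotoxic stress. Compound exposure lasts 16 hr at 37 °C before luciferase detection.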

The target of assay [7] is Thyrotropin-releasing hormone receptor (Homo sapiens) (UniProt P34981). The assay is described as follows: qHTS for Small Molecule Agonists and Allosteric Enhancers of Human TRH Receptor: Validation Screen for Agonists (AID 493127;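 active means calcium activation more than 3 SD above the typical response in the agonist read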;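 further: intracellular calcium rise by fluo-8 fluorescence before TRH EC20 addition; 0% is about no effect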). The settings on record: TRH receptor agonist cell assay; at 2 µM; stronger effect = higher value. The method, boiled down: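 Gq-coupled calcium mobilization in TRHR cells after compound addition, monitored kinetically with fluo-8 dye on an FDSS reader.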
Sequence of Thyrotropin-releasing hormone receptor (Homo sapiens) (P34981 whole entry, looked up): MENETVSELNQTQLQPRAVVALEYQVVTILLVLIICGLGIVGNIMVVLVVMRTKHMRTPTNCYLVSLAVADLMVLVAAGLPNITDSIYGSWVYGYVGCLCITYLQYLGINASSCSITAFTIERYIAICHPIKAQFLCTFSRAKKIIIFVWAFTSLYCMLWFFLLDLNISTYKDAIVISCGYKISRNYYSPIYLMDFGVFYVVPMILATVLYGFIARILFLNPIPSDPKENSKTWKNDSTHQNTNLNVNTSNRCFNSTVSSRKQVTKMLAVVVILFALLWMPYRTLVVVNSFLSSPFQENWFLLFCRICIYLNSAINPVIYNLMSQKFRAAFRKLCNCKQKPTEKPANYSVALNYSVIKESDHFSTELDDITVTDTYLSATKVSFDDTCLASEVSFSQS

The nature of assay [8]: Nrf2 qHTS screen for inhibitors: Validation (AID 493153; active means well fitted inhibition curve with a large enough effect in the main read-out, with a control signal flat, not every such curve was filed as active). Particulars: Potency: luciferase luminescence; viability change: measured here: cytotoxicity max response. The method, boiled down: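 Dose-response validation uses reporter A549 cells with firefly luciferase under an antioxidant response element. Compounds stay on cells 18-24 h at 37°C, and luminescence indicates Nrf2-driven transcription.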

The nature of assay [9]: qHTS for Inhibitors of Cell Surface uPA Generation: Validation Assay (AID 493164).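 Further: RAW 264.7 macrophage cells exposed to compound for 18 h; 0% is about no effect.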 The method, boiled down: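 RAW 264.7, 4000 cells/well, o/n plating; cpd 7-pt 1:5 dilution 2.45 nM–38.3 uM final; 18 h, 37 C/5% CO2; ATP-Lite, 5 s luminescence exposure.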
Assay [10] deals with Galactokinase (Homo sapiens) (UniProt P51570). The assay is described as follows: qHTS Validation Assay for Inhibitors of Human Galactokinase (GALK) (AID 493189). Further: 0% is about no effect. A digest of the protocol:
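Luminescence from leftover ATP (Kinase-Glo Plus, 10 min) served as read-out after a 1 h room-temperature reaction of 5 nM GALK, 100 uM galactose and 35 uM ATP at pH8.0.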

A short description of assay [11]: Validation screen for small molecules that induce DNA re-replication in SW480 colon adenocarcinoma cells (AID 504364). Further: 0% is about no effect. The method, boiled down: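 Cells are treated 48 hr with test compound, stained 40 min with Hoechst at 37 C, and scanned for nuclear fluorescence; compounds inducing re-replication increase nuclei with elevated intensity.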
The target of assay [12] is Peptidyl-prolyl cis-trans isomerase NIMA-interacting 1 (Homo sapiens) (UniProt Q13526). The assay is described as follows: qHTS Validation Assay to Find Inhibitors of Pin1 (AID 504536; active means well fitted inhibition curve with a large enough effect in the polarisation, with a control signal flat, not every such curve was filed as active; the % refers to the polarisation;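 further: 0% = full Pin1 enzyme wells and -100% = no-enzyme wells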). A digest of the protocol: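 Fluorescence polarization competition: compounds (titration) displace HiFluor-488-labeled Pin1-1b peptide from Pin1 (0.3 uM final) in pH 7.5 HEPES buffer with DTT, 10 min at room temperature; %Activity normalized to no-enzyme wells, curves fitted.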

Assay [13] deals with Phosphoglycerate kinase, glycosomal (Trypanosoma brucei brucei) (UniProt P07378). The experiment in a line: qHTS Validation Assay to Find Inhibitors of Phosphoglycerate Kinase (AID 504547).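 Further: control wells lack PGK and mark full inhibition.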 The method, boiled down: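 Inhibition of the enzyme is judged by a Kinase-Glo Plus luminescent signal following a one-hour incubation at room temperature. Because 1,3-BPG is unstable, it is made in situ by GAPDH at 100nM final; no-PGK wells define the baseline.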
Sequence of Phosphoglycerate kinase, glycosomal (Trypanosoma brucei brucei) (P07378 whole entry, looked up): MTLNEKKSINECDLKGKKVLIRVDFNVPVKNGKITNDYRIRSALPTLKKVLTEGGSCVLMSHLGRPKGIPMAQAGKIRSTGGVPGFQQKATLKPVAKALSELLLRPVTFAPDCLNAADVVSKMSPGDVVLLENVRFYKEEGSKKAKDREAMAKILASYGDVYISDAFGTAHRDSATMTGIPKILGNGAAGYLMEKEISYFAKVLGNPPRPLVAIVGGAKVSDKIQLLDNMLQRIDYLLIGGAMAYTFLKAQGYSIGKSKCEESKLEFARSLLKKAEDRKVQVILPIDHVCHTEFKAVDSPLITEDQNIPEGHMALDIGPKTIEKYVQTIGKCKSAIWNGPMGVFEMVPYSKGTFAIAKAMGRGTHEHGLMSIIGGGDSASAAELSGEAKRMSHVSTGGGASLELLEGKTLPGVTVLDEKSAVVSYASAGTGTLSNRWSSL

Assay [14] concerns the target Ubiquitin carboxyl-terminal hydrolase 1 (Homo sapiens) (UniProt O94782). The experiment in a line: Inhibitors of USP1/UAF1: Pilot qHTS (AID 504865).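 Further: rhodamine fluorescence freed from ubiquitin-rhodamine substrate followed over time; top concentration of the series differs between compounds; on the % scale 0 is the no-effect control and ±100 the full control effect; nearly all actives have a fitted effect of over 35% in size.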 A digest of the protocol: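 1nM USP1/UAF1 + cpd, 15 min RT; start w/ Ub-Rho 150nM final; kinetic FL 480/540 nm, 6 reads q60 s. Buffer 50mM HEPES pH 7.8, 0.5mM EDTA, 1mM TCEP, 0.01% Tween-20, 0.1 mg/ml BSA.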
Assay [15] can be described thus: qHTS for Inhibitors of ATXN expression: Validation of Cytotoxic Assay (AID 588349).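 Further: cells exposed to compound for 72 hr; on the % scale 0 is the no-effect control and ±100 the full control effect.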 A digest of the protocol: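 HEK293, compound dose series, 72 hr / 37 degrees C; viability via CellTiter Glo (intracellular ATP).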
The nature of assay [16]: qHTS for Inhibitors of ATXN expression: Validation (AID 588378). Further: series mostly up to about 57 µM; on the % scale 0 is the no-effect control and ±100 the full control effect; nearly all actives have a fitted effect of over 75% in size. The method, boiled down: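 Cells: HEK293-ATXN2-FFLuc, phenol-red free DMEM, 2 h attachment. Compound pin-transfer, 24 h, 37 degrees C, 5% CO2. CellTiter-Fluor 30 min, Ex405/Em525; Bright-Glo 5 min, luminescence 2 s exposure.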
The target in assay [17] is ATPase family AAA domain-containing protein 5 (Homo sapiens) (UniProt Q96QE3). The experiment in a line: Validation screen for small molecules that inhibit ELG1-dependent DNA repair in human embryonic kidney (HEK293T) cells expressing luciferase-tagged ELG1 (AID 493107).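 Further: cells co-treated with the DNA-damaging agent 5-fluorouridine alongside compound; series mostly up to about 46 µM; on the % scale 0 is the no-effect control and ±100 the full control effect; inhibitors lower the ELG1-luciferase luminescence signal; nearly all actives have a fitted effect of over 70% in size.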 The method, boiled down:
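Quantitative HTS in HEK293T cells carrying luciferase-tagged ELG1, stimulated with 5-fluorouridine alongside compound for 16 hr. Loss of luciferase signal marks inhibition of ELG1 response.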

In assay [18] the target is phosphoglycerate mutase (Leishmania major) (UniProt Q4Q090). The experiment in a line: qHTS Validation Assay to Find Inhibitors of Phosphoglycerate Mutase (AID 504548). Further: series mostly up to about 58 µM; on the % scale 0 is the no-effect control and ±100 the full control effect. The settings on record: Potency: inhibition qHTS. A digest of the protocol: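 Lm PGAM at 1.25 nM final with substrate in 100 mM TEA pH 7.6, 5 mM MgCl2, 0.01% Tween-20; 45 min at room temperature. Kinase-GloPlus added, 10 min, end-point luminescence read.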

Inconclusive results are not listed. The source made the active and inactive calls. Unless noted, the call rests on the fitted dose curve; in most records, active means well fitted curve in the direction sought with a large enough effect; inconclusive means small, poorly fitted or top-dose-only effect, or another doubt; inactive means no such curve, though single readings can be large; an effect the other way counts as inactive or inconclusive.

Sequence of Transient receptor potential cation channel subfamily V member 1 (Homo sapiens) (Q8NER1 whole entry, looked up): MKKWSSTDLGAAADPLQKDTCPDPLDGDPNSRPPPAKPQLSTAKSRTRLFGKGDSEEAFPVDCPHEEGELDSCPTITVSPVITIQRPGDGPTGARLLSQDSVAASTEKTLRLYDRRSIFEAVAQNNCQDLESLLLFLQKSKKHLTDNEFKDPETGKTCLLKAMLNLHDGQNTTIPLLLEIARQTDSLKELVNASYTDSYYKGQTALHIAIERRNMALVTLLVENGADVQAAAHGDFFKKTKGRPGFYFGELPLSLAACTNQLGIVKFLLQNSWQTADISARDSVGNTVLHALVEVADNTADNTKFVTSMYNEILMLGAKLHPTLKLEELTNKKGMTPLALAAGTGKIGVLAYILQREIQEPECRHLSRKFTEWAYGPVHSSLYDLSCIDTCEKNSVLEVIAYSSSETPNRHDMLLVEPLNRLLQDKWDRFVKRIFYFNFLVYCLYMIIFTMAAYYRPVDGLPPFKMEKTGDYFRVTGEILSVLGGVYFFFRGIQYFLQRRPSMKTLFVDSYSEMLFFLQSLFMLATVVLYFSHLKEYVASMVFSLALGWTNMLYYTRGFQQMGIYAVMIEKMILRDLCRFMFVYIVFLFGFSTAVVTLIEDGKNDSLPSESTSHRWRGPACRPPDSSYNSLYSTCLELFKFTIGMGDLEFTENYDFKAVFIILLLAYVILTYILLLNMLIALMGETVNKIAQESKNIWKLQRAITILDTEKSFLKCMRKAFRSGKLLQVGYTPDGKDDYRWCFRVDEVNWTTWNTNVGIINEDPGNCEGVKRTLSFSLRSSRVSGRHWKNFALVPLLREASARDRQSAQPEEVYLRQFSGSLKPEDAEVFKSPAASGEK
Sequence of Thyrotropin receptor (Homo sapiens) (P16473 whole entry, looked up): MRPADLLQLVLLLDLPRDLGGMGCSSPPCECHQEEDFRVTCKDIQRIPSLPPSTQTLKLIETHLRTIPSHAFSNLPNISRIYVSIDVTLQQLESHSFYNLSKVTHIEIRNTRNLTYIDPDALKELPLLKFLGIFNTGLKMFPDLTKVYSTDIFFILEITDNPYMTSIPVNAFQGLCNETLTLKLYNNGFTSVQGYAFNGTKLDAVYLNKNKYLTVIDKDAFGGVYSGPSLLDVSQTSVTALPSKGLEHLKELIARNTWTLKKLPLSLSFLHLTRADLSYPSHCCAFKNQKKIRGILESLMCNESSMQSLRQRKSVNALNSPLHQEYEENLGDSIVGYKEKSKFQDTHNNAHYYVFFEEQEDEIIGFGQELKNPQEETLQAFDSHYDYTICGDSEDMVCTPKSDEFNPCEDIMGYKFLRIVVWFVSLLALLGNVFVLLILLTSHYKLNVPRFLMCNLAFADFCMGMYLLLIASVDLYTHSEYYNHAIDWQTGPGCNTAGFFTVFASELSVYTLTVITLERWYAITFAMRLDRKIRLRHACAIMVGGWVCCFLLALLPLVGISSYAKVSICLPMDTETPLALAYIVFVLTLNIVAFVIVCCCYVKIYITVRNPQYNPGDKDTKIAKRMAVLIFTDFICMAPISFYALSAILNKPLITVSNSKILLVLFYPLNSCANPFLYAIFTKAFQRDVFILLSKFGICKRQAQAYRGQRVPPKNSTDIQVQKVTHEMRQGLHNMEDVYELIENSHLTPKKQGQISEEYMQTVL
Sequence of ATPase family AAA domain-containing protein 5 (Homo sapiens) (Q96QE3 whole entry, looked up, the tested form may be a part): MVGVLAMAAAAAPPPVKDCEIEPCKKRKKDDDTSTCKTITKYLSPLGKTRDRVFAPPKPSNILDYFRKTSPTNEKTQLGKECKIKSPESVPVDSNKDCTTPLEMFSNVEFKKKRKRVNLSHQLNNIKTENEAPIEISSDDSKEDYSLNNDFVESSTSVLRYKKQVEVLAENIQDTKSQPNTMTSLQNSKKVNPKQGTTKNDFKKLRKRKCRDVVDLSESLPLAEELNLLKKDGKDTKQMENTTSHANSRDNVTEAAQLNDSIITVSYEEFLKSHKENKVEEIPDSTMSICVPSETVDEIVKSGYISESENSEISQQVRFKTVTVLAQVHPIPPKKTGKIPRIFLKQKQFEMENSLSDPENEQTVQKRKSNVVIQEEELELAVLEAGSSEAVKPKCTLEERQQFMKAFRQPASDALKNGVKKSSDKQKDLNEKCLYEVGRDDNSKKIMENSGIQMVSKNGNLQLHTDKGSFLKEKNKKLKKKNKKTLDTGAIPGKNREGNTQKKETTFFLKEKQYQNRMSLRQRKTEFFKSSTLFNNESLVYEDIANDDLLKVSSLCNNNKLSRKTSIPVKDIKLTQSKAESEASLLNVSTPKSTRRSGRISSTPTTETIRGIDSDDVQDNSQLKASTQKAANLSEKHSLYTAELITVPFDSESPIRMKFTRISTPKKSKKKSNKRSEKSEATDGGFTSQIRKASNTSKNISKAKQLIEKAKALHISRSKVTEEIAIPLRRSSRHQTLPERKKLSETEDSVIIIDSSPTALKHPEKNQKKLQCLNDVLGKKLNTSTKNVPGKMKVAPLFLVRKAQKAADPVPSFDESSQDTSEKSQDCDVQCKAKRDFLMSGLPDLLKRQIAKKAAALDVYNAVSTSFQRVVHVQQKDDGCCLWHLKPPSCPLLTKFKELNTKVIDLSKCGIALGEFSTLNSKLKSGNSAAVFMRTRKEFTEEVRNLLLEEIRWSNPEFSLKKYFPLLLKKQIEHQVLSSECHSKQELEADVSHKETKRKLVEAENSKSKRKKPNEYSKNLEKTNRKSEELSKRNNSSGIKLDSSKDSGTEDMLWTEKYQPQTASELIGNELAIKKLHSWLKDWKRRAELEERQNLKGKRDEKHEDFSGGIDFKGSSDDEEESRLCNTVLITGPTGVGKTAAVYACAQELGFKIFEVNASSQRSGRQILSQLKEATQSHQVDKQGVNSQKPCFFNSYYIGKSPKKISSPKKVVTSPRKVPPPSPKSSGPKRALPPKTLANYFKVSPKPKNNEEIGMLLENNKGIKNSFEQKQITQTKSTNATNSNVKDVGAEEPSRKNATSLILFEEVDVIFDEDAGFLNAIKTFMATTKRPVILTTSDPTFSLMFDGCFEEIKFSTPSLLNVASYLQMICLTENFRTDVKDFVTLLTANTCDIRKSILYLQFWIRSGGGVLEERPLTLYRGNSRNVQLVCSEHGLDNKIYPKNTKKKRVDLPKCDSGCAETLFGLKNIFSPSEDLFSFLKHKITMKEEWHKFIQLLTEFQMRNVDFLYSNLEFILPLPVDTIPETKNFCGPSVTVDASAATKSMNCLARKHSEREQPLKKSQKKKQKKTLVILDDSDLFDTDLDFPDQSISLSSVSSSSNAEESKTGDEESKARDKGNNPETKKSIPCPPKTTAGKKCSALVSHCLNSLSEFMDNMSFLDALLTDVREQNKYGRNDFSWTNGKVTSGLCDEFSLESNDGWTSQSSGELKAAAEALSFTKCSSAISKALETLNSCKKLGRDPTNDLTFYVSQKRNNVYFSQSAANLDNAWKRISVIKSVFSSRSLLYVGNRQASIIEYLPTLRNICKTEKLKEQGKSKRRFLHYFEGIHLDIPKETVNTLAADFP
Sequence of Ubiquitin carboxyl-terminal hydrolase 1 (Homo sapiens) (O94782 whole entry, looked up): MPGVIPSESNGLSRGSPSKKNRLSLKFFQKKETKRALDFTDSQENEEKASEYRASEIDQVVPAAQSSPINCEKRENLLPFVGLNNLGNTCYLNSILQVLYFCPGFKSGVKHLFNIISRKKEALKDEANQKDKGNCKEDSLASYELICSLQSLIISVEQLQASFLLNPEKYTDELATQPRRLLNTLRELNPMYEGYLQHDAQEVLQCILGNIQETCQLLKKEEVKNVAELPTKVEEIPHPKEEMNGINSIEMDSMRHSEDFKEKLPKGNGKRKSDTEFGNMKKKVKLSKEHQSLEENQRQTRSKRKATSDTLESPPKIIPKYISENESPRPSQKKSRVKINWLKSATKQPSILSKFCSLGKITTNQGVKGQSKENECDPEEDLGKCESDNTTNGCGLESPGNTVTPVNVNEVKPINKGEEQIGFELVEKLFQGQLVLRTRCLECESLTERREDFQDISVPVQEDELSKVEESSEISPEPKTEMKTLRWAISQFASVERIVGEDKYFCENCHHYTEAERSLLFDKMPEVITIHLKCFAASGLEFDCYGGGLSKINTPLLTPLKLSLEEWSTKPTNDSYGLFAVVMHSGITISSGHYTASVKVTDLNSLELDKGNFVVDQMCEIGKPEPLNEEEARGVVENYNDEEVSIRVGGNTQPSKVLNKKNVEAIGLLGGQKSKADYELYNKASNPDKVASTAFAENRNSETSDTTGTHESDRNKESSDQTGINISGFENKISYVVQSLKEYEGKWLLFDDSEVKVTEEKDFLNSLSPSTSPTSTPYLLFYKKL

As for `O=C(O)C1=CCCN(CCON=C(c2ccccc2)c2ccccc2)C1`, the outcome in [1], in assay [2] and in assay [9] was inactive. The Potency result in assay [3], in assay [4], in assay [5], in [6], in assay [8] and in [10] was “inactive” in each case. Moreover, the Potency entry in assay [11], in assay [12], in assay [13], in [14], in [15] and in [16] was “inactive” in each case. For the same molecule, in assay [7], the activation is -3% (inactive). In assay [8], the viability change was found to be 4.51%.
Regarding `CCN(CC)CCCCCCCCOC(=O)c1cc(OC)c(OC)c(OC)c1`, the result in [1], in [2] and in assay [9] was inactive. In addition, the Potency result in assay [3], in assay [4], in assay [5], in assay [17], in assay [8] and in assay [10] was “inactive” each time. Also, the Potency entry in assay [11], in assay [12], in assay [13], in assay [18], in assay [14] and in assay [16] was “inactive” throughout. Moreover, in assay [7], the activation was 1.25% (inactive). In addition, in assay [8], the viability change came to 6.3%.
`c1ccc(CN2CCC3(CCCc4ccccc43)CC2)cc1`: the outcome in assay [1] and in assay [2] was inactive. Further, the Potency entry in assay [3], in assay [4], in assay [5], in assay [6], in [8] and in assay [10] was “inactive” each time. Besides, the Potency result in [11], in assay [12], in assay [13] and in assay [14] was “inactive” in each case. The activation in assay [7] is -8.25% (inactive). Besides, the viability change in assay [8] is -10.2%.
For `CC(=O)/C(C)=N/O`, the outcome in assay [1], in assay [2] and in assay [9] was inactive. For the same molecule, the Potency result in [3], in assay [4], in assay [5], in [6], in assay [8] and in assay [10] was “inactive” in each case. Moreover, the Potency entry in assay [11], in assay [13], in assay [18], in [14], in [15] and in assay [16] was “inactive” in each case. In assay [7], the activation was 0.0625% (inactive). For the same molecule, the viability change in assay [8] was 20.6%.
Turning to `CC1=C(C(=O)O)N2C(=O)[C@@H](NC(=O)C(N)C3=CCC=CC3)[C@H]2SC1` (some centres undefined), the outcome in assay [1], in [2] and in assay [9] was inactive. Also, the Potency result in assay [3], in assay [4], in [5], in assay [6], in assay [17] and in [8] was “inactive” each time. The Potency entry in [10], in [11], in assay [13], in assay [18], in [14] and in assay [15] was “inactive” each time. Moreover, in assay [16], the Potency entry is “inactive”. In addition, the viability change in assay [8] was found to be 3.51%.
For the molecule `N=C(N)c1ccc(OCCCCCOc2ccc(C(=N)N)cc2)cc1` (tested in a mixture with another compound), the outcome in [1], in [2] and in assay [9] was inactive. In addition, the Potency entry in assay [3], in [4], in [5], in [6], in [8] and in assay [11] was “inactive” in each case. Besides, the Potency entry in assay [12], in assay [13], in [18], in [14], in assay [15] and in assay [16] was “inactive” throughout. The activation in [7] is 1.31% (inactive). Further, the viability change in assay [8] is -17%.
As for `Cc1ccccc1/C=C/C1=NCCN1`, the outcome in [1], in assay [2] and in assay [9] was inactive. Besides, the Potency result in assay [3], in [4], in assay [6], in assay [8], in [12] and in assay [18] was “inactive” throughout. For the same molecule, the Potency entry in [14] was “inactive”. In addition, the Potency in assay [5] was 12.6 µM (active). Further, the activation in assay [7] was 0.5% (inactive). Besides, the viability change in [8] is -20.2%.
For the molecule `CC(=O)C(C)=O`, the result in assay [1], in [2] and in assay [9] was inactive. Also, the Potency result in [3], in [4], in assay [5], in [6], in [17] and in assay [8] was “inactive” in each case. Moreover, the Potency result in [10], in assay [12], in assay [13], in assay [18], in [14] and in assay [15] was “inactive” each time. In assay [16], the Potency entry was “inactive”. The viability change in [8] is -3.11%.
